Test results as given in PubChem BioAssay AID641 (Vanderbilt High Throughput Screening Facility, 2007).
Among all 58,000 compounds or so, about 3,400 (5.9%) were called active. This is one part of a sample in which actives are shown more often than they occur. Values without a mark were called inactive.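 How the source made its calls: active means luminescence count or its row- and column-corrected plate score outside the 99.7% band of the plate's sample wells, on either side; inactive means the rest.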

target: D(1A) dopamine receptor (Homo sapiens) (UniProt P21728); assay: D1 CRE-luciferase signal change, two-sided – cell-based, HEK293 D1, dopamine EC30, D1 allosteric modulator project, primary screen (AID 641); conditions: dopamine EC30 potentiation, at 10 µM, actives deviate in either direction
Sequence (P21728 whole entry, looked up): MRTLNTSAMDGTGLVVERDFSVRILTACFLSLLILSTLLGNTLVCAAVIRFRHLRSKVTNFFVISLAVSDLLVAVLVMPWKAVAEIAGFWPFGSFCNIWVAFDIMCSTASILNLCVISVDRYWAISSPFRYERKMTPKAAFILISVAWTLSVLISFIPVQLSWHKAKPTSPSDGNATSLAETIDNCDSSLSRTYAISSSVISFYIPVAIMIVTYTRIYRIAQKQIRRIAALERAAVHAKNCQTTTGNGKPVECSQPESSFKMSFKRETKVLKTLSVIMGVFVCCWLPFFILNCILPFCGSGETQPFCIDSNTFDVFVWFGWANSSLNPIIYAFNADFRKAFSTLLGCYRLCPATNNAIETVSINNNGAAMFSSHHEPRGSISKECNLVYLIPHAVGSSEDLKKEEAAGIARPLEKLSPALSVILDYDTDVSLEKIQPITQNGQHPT

Row | Compound | B-score
1 | CC12CN3CC(C)(CN(C1)C3c1ccc(Cl)cc1Cl)C2=O (centres undefined) | -0.693
2 | CCCCn1c(SCC(=O)NCCc2ccc(OC)c(OC)c2)nc2c1c(=O)n(C)c(=O)n2C | 0.0783
3 | COC(=O)c1ccccc1NC(=O)C1CCN(S(=O)(=O)c2cc(OC)ccc2OC)CC1 | 16.9 (active)
4 | CC1(C)CN=C(N2CCN(c3ncnc4sc5c(c34)CCCC5)CC2)S1 | -0.977
5 | c1ccc2c(NCC3CCCO3)nc(-c3ccncc3)nc2c1 (centres undefined) | 6.75 (active)
6 | Cn1nnnc1SCc1cc(=O)[nH]c2ccccc12 | 0.325
7 | O=c1cc(CSc2ccccn2)nc(N2CCN(c3ccccc3)CC2)[nH]1 | 0.00444
8 | Cc1ccc(-c2noc(CCC(N)=O)n2)cc1 | -0.953
9 | Cc1ccc(S(=O)(=O)Nc2ccccc2CNc2c(C)n(C)n(-c3ccccc3)c2=O)cc1 | 1.04
10 | c1ccc(Nc2nc(-c3ccncc3)cs2)nc1 | -2.02
11 | COc1ccc(C(=O)Nc2ccc3c(c2)OCO3)cc1OC | 1.31
12 | COc1ccccc1CNC(=O)C1CCCN(S(=O)(=O)c2cccc3cccnc23)C1 (centres undefined) | -0.155
13 | COCCOC(=O)C1=C(C)NC(=O)NC1c1ccc(Cl)cc1 (centres undefined) | -0.276
14 | Cc1ccc2c(c1)N(CC(=O)N1CCCc3ccccc31)C(=O)C(C)O2 (centres undefined) | 1.2
15 | CCN(Cc1nc2ccccc2c(=O)[nH]1)Cc1cc(=O)oc2cc(C)c(C)cc12 | -2.91 (active)
16 | COc1ccc(Nc2oc(-c3ccccc3Cl)nc2C#N)cc1 | 6.96 (active)
17 | COc1ccc(OC)c(-n2cc3c(=O)n(C)c(=O)n(C)c3c2)c1 | 1.9
18 | O=C(O)C1CCCN(S(=O)(=O)c2cccc3cccnc23)C1 (centres undefined) | 0.0158
19 | CCOC(=O)c1ccc(Nc2cc(C)nc3nc(C)nn23)cc1 | 0.18
20 | CC(C)c1nc(-c2ccccn2)no1 | -0.397
21 | COc1ccc(-c2noc(-c3cccc(OC)c3OC)n2)cc1OC | -0.715
22 | Cc1cccc(NC(=O)CSC(N)=O)c1C | -0.0507

Row | Compound | B-score
23 | COc1ccc(CCNC(=O)C2CCCN(Cc3nc(-c4cccc(Cl)c4)oc3C)C2)cc1OC (centres undefined) | 0.204
24 | CN(CCC#N)c1ncnc2scc(-c3ccccc3)c12 | 1.98
25 | CCN(CC)C(=O)C1CCC(C)(C(=O)O)C1(C)C (centres undefined) | -0.39
26 | Cc1ccc(OCCCC(=O)N2CCOCC2)c(C)c1 | -1.03
27 | COc1ccc(CCN(C)C(=O)C2CCCN(Cc3ccc(OC)c(OC)c3)C2)cc1OC (centres undefined) | 5.3 (active)
28 | COc1ccc(OC)c2sc(NC(=O)C3COc4ccccc4O3)nc12 (centres undefined) | 1.13
29 | CCc1ccc(-c2nnn(Cc3nn[nH]n3)n2)cc1 | -0.837
30 | CN(CCCC(=O)Nc1nccs1)S(=O)(=O)c1ccc(Cl)cc1 | 0.49
31 | c1ccc(COc2nsnc2N2CCOCC2)cc1 | 5.03 (active)
32 | Cc1occc1C(=O)Nc1nnc(C2CCCCC2)s1 | 0.299
33 | CCc1c(O)nc(SCC(=O)N2CCCCC2)n(-c2ccccc2C)c1=O | 0.0102
34 | CC1(C)CC(=O)C(C=NCCC2=CCCCC2)=C(O)C1 | 1.52
35 | CCOc1cccc(-n2nnnc2-c2ccc(OC)cc2)c1 | 4.33 (active)
36 | Cc1sc2c(c1C)c(=O)n(-c1ccccc1)c1nncn21 | 0.694
37 | COc1ccc(S(=O)(=O)N2CCCCC2)cc1Br | -1.56
38 | O=S(=O)(c1cccs1)N1CCN(Cc2ccccc2)CC1 | 0.549
39 | O=C(NC1CCCCC1)C1CCCN(S(=O)(=O)c2cccs2)C1 (centres undefined) | 0.0829
40 | Cc1cccc2cc(C#N)c(N3CCCC3)nc12 | -0.4
41 | CCCSc1nc2c(c(=O)[nH]c(=O)n2C)n1CCc1ccccc1 | 18 (active)
42 | O=C(O)c1ccc(-n2cccc2)cc1O | -0.446
43 | O=c1cc(-c2ccccc2)nc(N2CCCCC2)[nH]1 | 4.97 (active)
44 | CCC(=NC1CC(C)(C)NC(C)(C)C1)C1=C(O)CC(C)(C)CC1=O | -0.239

Row | Compound | B-score
45 | Cc1cc(C(F)(F)F)nn1CC(=O)N1CCCC1 | 0.971
46 | Cc1ccc(C)c2[nH]c(=O)c(CCNC(=O)CC(C)C)cc12 | -0.219
47 | O=C(O)c1ccc(NC(=O)c2cccs2)cc1 | 0.0162
48 | COc1ccccc1NC1=NC(c2ccc(Cl)cc2)N=C(N)N1 (centres undefined) | -3.3
49 | CCn1c(=N)c(S(=O)(=O)c2ccc(F)cc2)cc2c(=O)n3ccccc3nc21 | 4.93 (active)
50 | N/C(=N\c1nc2ccccc2o1)NC(=O)C(Cc1ccccc1)N1C(=O)c2ccccc2C1=O (centres undefined) | -0.0263
51 | CCc1ccccc1N(CC(=O)NCCSCc1ccco1)S(C)(=O)=O | 0.0216
52 | N#C/C(=C1\CCCN1)c1nc(-c2ccccc2)cs1 | -1.24
53 | Cn1nc(-c2ccc(Cl)cc2)c2cc(C(=O)NCc3ccco3)sc21 | -0.605
54 | COc1ccc(-n2c(Cc3cccn3C)nnc2SCC(=O)Nc2cc(C)cc(C)c2)cc1 | 11.4 (active)
55 | CCc1nnc(NC(=O)C2CCCN2S(=O)(=O)c2ccccc2)s1 (centres undefined) | -0.0231
56 | COc1ccc(CCNC(=O)CSc2nc(C)nc3c2oc2ccccc23)cc1OC | 1.41
57 | O=C(CN1CCOCC1)Nc1c(-c2ccccc2)c2cc(Br)ccc2[nH]c1=O | 2.41
58 | Oc1c(C(c2cccs2)N2CCN(c3ccc(F)cc3)CC2)sc2ncnn12 (centres undefined) | -1.14
59 | O=C(C1CCN(S(=O)(=O)c2cccs2)CC1)N1CCCCCC1 | -0.0225
60 | Cc1ccnc(N2CCCC(C(=O)Nc3cc(F)ccc3C)C2)n1 (centres undefined) | -0.197
61 | COc1ccc(C(=O)n2nc(-c3ccc(C)cc3)nc2N)cc1OC | 0.0973
62 | CC(=O)Nc1ccc(-c2nn3c(C)nnc3s2)cc1C | 0.141
63 | CCOC(=O)C1=C(O)CSC1=Nc1cccc(Cl)c1 | 7.94 (active)
64 | O=C(NCc1ccco1)c1nc(-c2ccccc2)n(-c2ccccc2)n1 | -1.33
